According to PubChem BioAssay:
Calls of active or inactive are those of the source. The rule behind the calls is not given here.

What follows are compounds tested against Pantothenate synthetase (Mycobacterium tuberculosis (strain ATCC 25618 / H37Rv)) (UniProt P9WIL5) (assay: Recombinant Mtb pantothenate synthetase (PanC) inhibitors, coupled enzyme, confirmatory (AID 375;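 note: 0% = full reaction with vehicle and 100% = no enzyme background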)). Settings: coupled enzyme assay; at 10 µM, active compounds read high.
Sequence of Pantothenate synthetase (Mycobacterium tuberculosis (strain ATCC 25618 / H37Rv)) (P9WIL5 whole entry, looked up): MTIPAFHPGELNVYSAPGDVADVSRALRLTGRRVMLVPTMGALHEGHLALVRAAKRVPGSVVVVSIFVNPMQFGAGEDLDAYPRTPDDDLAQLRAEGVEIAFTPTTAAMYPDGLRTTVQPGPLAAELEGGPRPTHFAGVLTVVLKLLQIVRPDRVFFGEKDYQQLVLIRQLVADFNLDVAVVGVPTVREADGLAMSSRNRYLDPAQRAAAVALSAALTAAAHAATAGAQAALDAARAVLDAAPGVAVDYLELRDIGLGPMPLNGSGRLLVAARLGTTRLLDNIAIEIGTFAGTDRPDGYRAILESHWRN

Row | Compound | inhibition
1 | CCOc1ccc(C(CC(=O)O)NC(=O)c2ccco2)cc1OC (stereo unspecified) | 2% (inactive)
2 | CC1(C)S[C@@H]2[C@H](NC(=O)[C@H](C(=O)O)c3ccsc3)C(=O)N2[C@H]1C(=O)O | 5% (inactive)
3 | O=C(O)c1cc2c([nH]c1=O)CCCC2 | 8% (inactive)
4 | COc1ccc(CCNC(=O)C2CCN(C(=O)N(C)C)CC2)cc1OC | 0% (inactive)
5 | N=c1c(C(=O)NCc2ccc(F)cc2)cc2c(=O)n3ccccc3nc2n1CCCN1CCOCC1 | 0% (inactive)
6 | c1ccc(-c2cnc(CSc3ncnc4sccc34)o2)cc1 | 0% (inactive)
7 | COC(=O)CSc1cc(C)nc(NC(C)=O)n1 | 4% (inactive)
8 | FC(F)(F)c1cc(-c2ccccc2)nc(N2CCCCC2)n1 | 2% (inactive)
9 | c1ccc(Cn2nnc3c(N4CCC5(CC4)OCCO5)ncnc32)cc1 | 0% (inactive)
10 | COc1ccc(-c2noc(C3CCCN(C(=O)CCc4ccccc4)C3)n2)cc1 (stereo unspecified) | 0% (inactive)
11 | O=C(Cn1c(=O)oc2ccccc21)Nc1ccc(S(=O)(=O)N2CCCCC2)cc1 | 0% (inactive)
12 | CC1(C)CC(=O)C(C=NCCc2ccc(S(N)(=O)=O)cc2)=C(O)C1 | 0% (inactive)
13 | CCOC(=O)C(C)(C)Sc1nc2c(cnn2-c2ccc(Cl)cc2)c(=O)[nH]1 | 0% (inactive)
14 | CCOC(=O)c1[nH]c2ccc(C)cc2c1NC(=O)CN1CCCCC1 | 3% (inactive)
15 | CCOC(=O)c1ccc(NS(=O)(=O)c2ccc3c(c2)CCCN3C(C)=O)cc1 | 0% (inactive)
16 | CCOc1nc(-c2ccccc2)ccc1-c1noc(-c2cccnc2)n1 | 0% (inactive)
